KB-3-1 tox: qHTS assay for MDR1-selective chemotherapeutics: Primary screen using the parental adenocarcinoma cell KB-3-1; KB-3-1 viability, CellTiter-Glo ATP luminescence, 72 h; Potency, µM (series often up to 46.1 µM), hits mostly cytotoxic; actives 1.4% (n = 400,000); AID 1347075, 2019; further: nearly all actives have a fitted effect of over 60% in size
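Multi-concentration cytotoxicity screen in KB-3-1 cells grown in DMEM lacking phenol red with 10% FBS. After 72 h at 37 °C with compound, ATP-dependent luminescence was recorded.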
DT40 TDP1 CPT: qHTS for Inhibitors of human tyrosyl-DNA phosphodiesterase 1 (TDP1): qHTS in cells in presence of CPT. chicken DT40 Tdp1-/-;hTDP1 cells + 20 nM CPT, ATP luminescence, 48 h. Potency, µM (top dose mostly 46.2 µM), for inactives: at the highest dose activity change, negative = growth inhibition, most hits filed as inhibitors. actives 12% (n = 420,000); further: nearly all actives have a fitted effect of over 55% in size
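Chicken DT40 Tdp1-/- cells stably complemented with human TDP1 were seeded at 400 cells/well in medium containing 20 nM camptothecin, exposed to pin-transferred compounds, and grown at 37 °C for at least 48 hr. Viability was read as ATP luminescence.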
KB-V1 MDR tox: qHTS assay for MDR1-selective chemotherapeutics: Primary screen using the drug-selected MDR subline cells KB-V1; KB-V1 MDR cells viability, CellTiter-Glo, 72 h; Potency, µM (doses to about 46.1 µM), actives largely listed as cytotoxic; actives 3.4% (n = 400,000); further: nearly all actives have a fitted effect of over 60% in size
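Compound-treated KB-V1 multidrug-resistant cells, 72 h, 37 degrees C; viability by CellTiter-Glo. Fitted qHTS curves give the values.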
HT1080 IDH1KD tx: qHTS for induction of synthetic lethality in tumor cells producing 2HG: qHTS for the HT-1080-IDH1KD cell line; HT-1080 IDH1 knockdown viability, ATP luminescence, 48 h; Potency, µM (top dose mostly 46.1 µM), inactives show at the highest dose activity, negative = toxicity, usual class: cytotoxic; actives 2% (n = 360,000); AID 686971, 2013;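 further: 0% = DMSO wells and -100% = cell-free medium wells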
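Luminescent ATP read-out (CellTiter-Glo, 10 min at room temperature) after 48 h compound exposure at 37 °C gave viability of IDH1-knockdown HT-1080 cells. Activity was normalised to DMSO and cell-free wells, then fitted as concentration-response curves.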
TDP1 cell noCPT: qHTS for Inhibitors of human tyrosyl-DNA phosphodiesterase 1 (TDP1): qHTS in cells in absence of CPT; actives 15% (n = 420,000); DT40 Tdp1-/- hTDP1 cells, no CPT, ATP luminescence, 48 h; AID 686978, 2013; Potency, µM (series often up to 46.2 µM), for inactives: at the top dose activity change, negative = growth inhibition, hits mostly inhibitors; further: nearly all actives have a fitted effect of over 55% in size
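Chicken DT40 Tdp1-/- cells complemented with human TDP1, screened without camptothecin (DMSO vehicle only), 400 cells/well. Compounds pin-transferred, cells incubated at 37 °C for at least 48 hr. Growth read as ATP-dependent luminescence (CellTiter-Glo, 30 min at RT).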
HT1080NT lethal: qHTS for induction of synthetic lethality in tumor cells producing 2HG: qHTS for the HT-1080-NT fibrosarcoma cell line; HT-1080-NT fibrosarcoma viability, CellTiter-Glo ATP luminescence, 48 h; Potency, µM (titrated, usually from 46.1 µM), for inactives: at the highest dose activity, negative = less viability, usual class: cytotoxic; actives 1.6% (n = 360,000); AID 686970, 2013;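 further: NT is the 2HG producing partner of a matched IDH1 knockdown line; 0% = DMSO-treated cells and -100% = media-only wells without cells; nearly all actives have a fitted effect of over 55% in size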
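Luminescent CellTiter-Glo readout after 48 hours of compound exposure at 37 degrees C defined viability of HT-1080-NT cells. Activity was normalized to DMSO wells and cell-free media wells; concentration-response curves were fitted and assigned curve classes.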
Active calls of the source: *; i = inactive; ? = inconclusive; · = no result shown. Sampled rows, rich in hits. Any-hit rate of the full collection: about 19%. The call rests on the fitted dose curve; in most records, active means well fitted curve in the direction sought with a large enough effect; inconclusive means small, poorly fitted or top-dose-only effect, or another doubt; inactive means no such curve, though single readings can be large; an effect the other way counts as inactive or inconclusive. Unless noted, on the % scale 0 is the no-effect control and ±100 the full control effect; potency means the concentration at half of the fitted maximal effect.

SMILES	KB-3-1 tox	DT40 TDP1 CPT	KB-V1 MDR tox	HT1080 IDH1KD tx	TDP1 cell noCPT	HT1080NT lethal
CCC(C)(C)NC(=O)C(c1cccn1C)N(Cc1ccccc1)C(=O)Cn1nnc2ccccc21 (stereo unspecified)	i	?	2.6µM*	20%	-21%	8%
O=C(Nc1ccccc1)Nc1nc(-c2ccc(F)c(F)c2)cs1	i	5.8µM*	i	-2%	2.9µM*	-12%
CC(=O)ON(C(C)=O)c1ccc(/C=C2/C=Cc3ccccc32)cc1	i	?	i	·	?	·
CC(C)(C)c1ccc(-n2ncc3c2CCCC3NC(=O)c2cnccn2)cc1 (stereo unspecified)	?	?	i	-5%	9.2µM*	-20%
O=C(c1ccc([N+](=O)[O-])o1)N1CCCCCC1	i	?	i	-5%	-13%	2%
CCOC(=O)C1CCCN(S(=O)(=O)c2ccc3c(c2)CCCN3C(C)=O)C1 (stereo unspecified)	i	?	i	·	18µM*	·
CN(C)c1ccc(CC(=O)N2CCCC(c3cc(C(=O)Nc4ccc(C(C)(C)C)cc4)no3)C2)cc1 (stereo unspecified)	i	?	i	10µM*	?	-17%
CCOc1ccccc1NC(=O)c1cccc2ccccc12	?	?	i	-5%	?	-13%
CCOc1ccc(NC(=O)CC2SC(=O)N(c3ccccc3)C2=O)cc1 (stereo unspecified)	i	1.2µM*	i	23%	2.9µM*	14%
CN(Cc1nc(-c2ccc(Cl)cc2)no1)S(=O)(=O)c1ccccc1	i	?	i	·	?	·
CCOc1ncccc1C(=O)Nc1ccc2c(c1)OCCCO2	i	?	?	0%	?	-1%
CN(C)c1ncnc2c1ncn2[C@H]1CN(Cc2cccs2)C[C@@H](CO)O1	i	-9%	i	9%	-8%	28%
COC(=O)c1ccc(/C=C/c2ccc3cccc(OC)c3n2)cc1	i	?	?	5%	?	0%
COc1ccc(NC(=O)CCS(=O)(=O)c2nc(-c3ccc4c(c3)OCO4)cc(C(F)(F)F)n2)c(OC)c1	i	?	i	·	?	·
COc1cc(=O)n2c(c1C(=O)NCc1ccc3c(c1)OCO3)CCN(C(=O)c1ccccc1F)CC2	·	4%	·	·	-15%	·
Cc1nc2ccc(S(=O)(=O)Nc3cc(-c4nc5cccnc5s4)ccc3C)cc2s1	?	?	?	?	21µM*	?
Cc1cc(NC(=O)CSc2nc3cc(Cl)ccc3o2)no1	?	4.6µM*	i	-15%	2.6µM*	-2%
O=C(c1cnccn1)N1CCC2(CC1)CN(c1ccccn1)C2	·	2%	·	·	0%	·
O=C(C[n+]1cc(-c2ccc(Cl)c(Cl)c2)n2c1CCC2)OCc1ccccc1	i	-13%	?	12%	-14%	4%
CCn1cc(C(=O)NCc2ccco2)c(=O)c2cc(S(=O)(=O)N3CCC(C)CC3)ccc21	?	?	5.8µM*	?	?	?
CCS(=O)(=O)N1CC(=O)N(c2ccc(Cl)cc2C)C(C)(C(=O)NC2CCCCCC2)C1 (stereo unspecified)	i	?	i	·	?	·
CCCCN(C=O)c1c(CC)nc2c(OCc3ccc(S(C)(=O)=O)cc3)cccn12	i	-24%	?	-26%	?	2%
Cc1ccc(NC(=O)Cn2cccc2C2=NC(c3ccccc3)CO2)cc1C (stereo unspecified)	?	?	15µM*	0%	?	0%
CC(=O)Nc1ccc(NC(=O)C2CCN(C(=O)c3cccs3)CC2)cc1	i	23µM*	i	-10%	-11%	6%
O=C(/C=C1\C(=O)Nc2ccccc21)/C=C1\C(=O)Nc2ccccc21	?	1.5µM*	i	?	1.8µM*	?
SMILES	KB-3-1 tox	DT40 TDP1 CPT	KB-V1 MDR tox	HT1080 IDH1KD tx	TDP1 cell noCPT	HT1080NT lethal
CC(C)(C)c1ccc(OCCOc2ccc(C(C)(C)C)cc2NC=O)c(NC=O)c1	i	21µM*	?	15µM*	21µM*	?
COc1ccc(OC)c(Nc2nc(-c3cccc([N+](=O)[O-])c3)nc3ccccc23)c1	i	0%	i	3%	-1%	9%
Cc1ccc(C(=O)N2CCC3CC2c2cc(-c4ccc5c(c4)OCO5)ccc23)cc1 (stereo unspecified)	i	16µM*	i	-12%	13µM*	-16%
C=CC1CN2CCC1CC2C(O)c1ccnc2ccc(OC)cc12 (stereo unspecified)	i	·	?	-4%	·	0%
COc1ccc(CC(=O)Oc2cc(C)[nH]c(=O)c2[N+](=O)[O-])cc1	i	-13%	?	20%	8%	18%
O=C(c1ccc(-c2ccc([N+](=O)[O-])cc2)o1)N1CCN(S(=O)(=O)c2cccs2)CC1	i	16µM*	i	-4%	3.7µM*	-7%
CS(=O)(=O)Cc1ccc(C(=O)Nc2cccc(-c3nc4ccccc4[nH]3)c2)cc1	i	?	i	?	13µM*	-28%
Cc1ccc(C(=O)NC(=S)Nc2ccccc2N2CCOCC2)cc1C	?	26µM*	i	?	?	?
COC(=O)c1ccc(COC(=O)c2[nH]c(C)c(C(C)=O)c2C)o1	i	10µM*	i	-20%	2.9µM*	-19%
CCCCn1c(N)c(N(CC)C(=O)C2=COCCO2)c(=O)[nH]c1=O	i	0%	i	5%	0%	4%
CCCCNC(=O)C1c2ccccc2OCC(=O)N1Cc1ccccc1 (stereo unspecified)	i	?	i	2%	?	14%
CCOC(=O)c1ccc(NC(=O)Cn2nnc(-c3ccc(C(F)(F)F)cc3)n2)cc1	i	?	i	·	?	·
Cc1ccc2c(c1)c1c(c(=O)n(Cc3ccccc3)c(=O)n1CC(=O)Nc1ccccc1C)n2C	i	-16%	i	·	-21%	·

High-throughput results deposited in PubChem BioAssay by National Center for Advancing Translational Sciences (NCATS).
